For assay [1], the target named is Luciferin 4-monooxygenase (Photinus pyralis) (UniProt P08659). In words: Biochemical firefly luciferase enzyme assay for NPC (AID 624030).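 Further: purified P. pyralis luciferase at 10 nM with luciferin and ATP substrate; series mostly up to about 59 µM; nearly all actives have a fitted effect of over 70% in size.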 In a few lines:
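Counter-screen for direct inhibition of the luciferase enzyme by approved-drug library compounds, run at 10 nM enzyme in 50 mM Tris acetate (final). Luminescence was read within 5 min of enzyme-buffer addition and normalized to PTC124 versus DMSO (0%).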

For assay [2], the target named is Cytochrome P450 3A4 (Homo sapiens) (UniProt P08684). The experiment in a line: qHTS Assay for Activators of Cytochrome P450 3A4 (AID 885). Further: nearly all actives have a fitted effect of over 65% in size. In a few lines:
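Quantitative HTS format: compounds preincubated with 20nM human CYP3A4 and Luciferin-PPXE substrate at KM, reaction started by NADPH regeneration, stopped after 60 min, luciferase luminescence read 20 min later.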
In general terms: Quantitative high-throughput screening tests each substance at several concentrations.

Assay [3] can be described thus: Confirmation and Secondary Assay for Modulators of Hemoglobin Beta Chain Splicing at IVS2 654 locus (AID 910).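 Further: per-well total GFP intensity by laser scanning cytometry after 2-day treatment.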 In a few lines: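 HeLa cells stably carrying EGFP interrupted by mutant beta-globin IVS2-654 intron (CMV-driven) were treated with compound for 2 days at 37C; corrected splicing was scored as total peak GFP intensity per well (488 nm excitation, 500-520 nm emission).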

A short description of assay [4]: Confirmation and Secondary Assay for Modulators of Hemoglobin Beta Chain Splicing at IVS2 705 locus (AID 930).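 Further: HeLa cells stably expressing the EGFP-705 splicing reporter; GFP fluorescence per well restored by corrected splicing of the IVS2-705 intron in EGFP; series mostly up to about 46 µM.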 In a few lines: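 Fluorescence gain (488 nm laser, 500-520 nm PMT) reflects restored correct splicing of a mutant IVS2-705 intron inside EGFP in stably transfected HeLa cells after 2-day compound treatment.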
Assay [5] addresses Luciferin 4-monooxygenase (Photinus pyralis) (UniProt P08659). In words: qHTS screen for small molecules that inhibit ELG1-dependent DNA repair: Hit Confirmation in Biochemical Luciferin Assay (AID 624253). Further: potency means the concentration at half of the fitted maximal effect. A digest of the protocol:
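Cell-free firefly luciferase counterassay: compounds were added to substrate reagent, then luciferase enzyme was added. Luminescence read on a CCD-based imager.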

The target in assay [6] is Tumor susceptibility gene 101 protein (Homo sapiens) (UniProt Q99816). In words: qHTS Assay for Iinhibitors of HIV-1 Budding by Blocking the Interaction of PTAP/TSG101: Hit Validation (AID 651600). Further: nearly all actives have a fitted effect of over 70% in size. Further: potency means the concentration at half of the fitted maximal effect. In a few lines:
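Compounds are added to the Tsg101 binding domain (10 uM final) in pH 7.5 HEPES buffer. FITC-PTAP peptide follows at 50 nM final. After 20 min at r.t., polarized FITC emission is measured.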

In assay [7] the target is ATPase family AAA domain-containing protein 5 (Homo sapiens) (UniProt Q96QE3). The experiment in a line: qHTS screen for small molecules that inhibit ELG1-dependent DNA repair in human embryonic kidney (HEK293T) cells expressing luciferase-tagged ELG1: Hit Confirmation using MMS Stimulated ELG1 (AID 624249). Further: potency means the concentration at half of the fitted maximal effect; nearly all actives have a fitted effect of over 60% in size. In a few lines: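 HEK293T ELG1-luc, 2,000 cells/well; ~5 h post-seed: cpd + MMS (10 µM final); 16 h; luc read w/ Amplight.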
Sequence of ATPase family AAA domain-containing protein 5 (Homo sapiens) (Q96QE3 whole entry, looked up, the tested form may be a part): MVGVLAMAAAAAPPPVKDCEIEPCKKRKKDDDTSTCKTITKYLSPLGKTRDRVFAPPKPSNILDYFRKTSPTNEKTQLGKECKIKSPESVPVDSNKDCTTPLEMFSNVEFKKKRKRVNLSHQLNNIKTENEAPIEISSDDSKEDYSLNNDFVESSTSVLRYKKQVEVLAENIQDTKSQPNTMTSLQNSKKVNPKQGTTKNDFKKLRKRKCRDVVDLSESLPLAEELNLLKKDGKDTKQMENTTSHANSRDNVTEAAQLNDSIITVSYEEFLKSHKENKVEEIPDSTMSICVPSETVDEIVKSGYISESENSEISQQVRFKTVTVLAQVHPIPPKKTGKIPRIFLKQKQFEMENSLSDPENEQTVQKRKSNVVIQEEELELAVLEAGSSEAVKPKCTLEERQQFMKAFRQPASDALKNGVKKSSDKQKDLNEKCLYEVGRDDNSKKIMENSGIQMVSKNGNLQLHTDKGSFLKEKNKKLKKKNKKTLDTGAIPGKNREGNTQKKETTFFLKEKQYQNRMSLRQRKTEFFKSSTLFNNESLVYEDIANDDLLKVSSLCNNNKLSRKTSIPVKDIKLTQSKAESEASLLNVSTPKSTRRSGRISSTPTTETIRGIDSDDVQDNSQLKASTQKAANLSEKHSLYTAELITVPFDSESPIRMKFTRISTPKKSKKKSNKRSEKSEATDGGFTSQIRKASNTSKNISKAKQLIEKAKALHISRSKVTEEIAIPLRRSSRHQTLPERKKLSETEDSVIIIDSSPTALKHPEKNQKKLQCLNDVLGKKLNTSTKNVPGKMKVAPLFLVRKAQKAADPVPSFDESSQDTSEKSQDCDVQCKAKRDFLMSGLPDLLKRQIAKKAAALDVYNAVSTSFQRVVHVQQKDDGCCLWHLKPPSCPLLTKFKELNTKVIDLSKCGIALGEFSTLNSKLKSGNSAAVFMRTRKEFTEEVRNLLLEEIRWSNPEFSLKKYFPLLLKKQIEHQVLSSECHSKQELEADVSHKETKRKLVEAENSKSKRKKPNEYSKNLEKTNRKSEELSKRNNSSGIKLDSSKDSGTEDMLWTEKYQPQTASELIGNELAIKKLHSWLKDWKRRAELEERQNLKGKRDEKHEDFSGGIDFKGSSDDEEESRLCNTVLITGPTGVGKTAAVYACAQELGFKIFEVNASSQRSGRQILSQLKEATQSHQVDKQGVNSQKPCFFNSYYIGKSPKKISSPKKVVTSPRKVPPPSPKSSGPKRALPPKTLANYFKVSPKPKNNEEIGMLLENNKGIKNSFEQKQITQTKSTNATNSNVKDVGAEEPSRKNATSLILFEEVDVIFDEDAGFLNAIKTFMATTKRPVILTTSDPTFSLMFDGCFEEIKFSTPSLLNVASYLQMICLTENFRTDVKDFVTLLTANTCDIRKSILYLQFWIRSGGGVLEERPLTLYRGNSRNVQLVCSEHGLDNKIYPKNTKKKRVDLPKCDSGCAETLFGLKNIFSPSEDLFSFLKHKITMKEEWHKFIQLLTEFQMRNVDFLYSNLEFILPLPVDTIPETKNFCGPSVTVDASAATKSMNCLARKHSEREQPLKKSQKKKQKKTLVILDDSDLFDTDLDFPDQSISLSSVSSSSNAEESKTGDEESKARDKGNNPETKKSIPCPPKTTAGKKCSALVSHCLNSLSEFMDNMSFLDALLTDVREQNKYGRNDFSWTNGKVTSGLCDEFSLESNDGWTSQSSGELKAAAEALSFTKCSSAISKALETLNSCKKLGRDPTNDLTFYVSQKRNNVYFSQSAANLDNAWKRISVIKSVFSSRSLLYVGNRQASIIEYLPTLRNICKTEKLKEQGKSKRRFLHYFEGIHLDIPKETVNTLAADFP

Molecules are shown by their SMILES. Results filed as inconclusive are left out. The list shows a part of the results. A call without a number means that no potency is given here. Activity calls are given as the source filed them. The call rests on the fitted dose curve; in most records, active means well fitted curve in the direction sought with a large enough effect; inconclusive means small, poorly fitted or top-dose-only effect, or another doubt; inactive means no such curve, though single readings can be large; an effect the other way counts as inactive or inconclusive.

Sequence of Tumor susceptibility gene 101 protein (Homo sapiens) (Q99816 whole entry, looked up, the tested form may be a part): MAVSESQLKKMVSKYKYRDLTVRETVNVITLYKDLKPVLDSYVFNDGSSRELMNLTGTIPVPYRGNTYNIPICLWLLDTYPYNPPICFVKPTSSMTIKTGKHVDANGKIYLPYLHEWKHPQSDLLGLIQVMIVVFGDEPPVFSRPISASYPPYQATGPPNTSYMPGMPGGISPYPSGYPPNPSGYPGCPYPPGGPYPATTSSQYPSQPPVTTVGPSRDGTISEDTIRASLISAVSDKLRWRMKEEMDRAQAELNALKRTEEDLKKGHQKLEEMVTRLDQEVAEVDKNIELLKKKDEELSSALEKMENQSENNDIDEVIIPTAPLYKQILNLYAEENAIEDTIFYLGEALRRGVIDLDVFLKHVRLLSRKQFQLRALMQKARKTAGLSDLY
Sequence of Luciferin 4-monooxygenase (Photinus pyralis) (P08659 whole entry, looked up): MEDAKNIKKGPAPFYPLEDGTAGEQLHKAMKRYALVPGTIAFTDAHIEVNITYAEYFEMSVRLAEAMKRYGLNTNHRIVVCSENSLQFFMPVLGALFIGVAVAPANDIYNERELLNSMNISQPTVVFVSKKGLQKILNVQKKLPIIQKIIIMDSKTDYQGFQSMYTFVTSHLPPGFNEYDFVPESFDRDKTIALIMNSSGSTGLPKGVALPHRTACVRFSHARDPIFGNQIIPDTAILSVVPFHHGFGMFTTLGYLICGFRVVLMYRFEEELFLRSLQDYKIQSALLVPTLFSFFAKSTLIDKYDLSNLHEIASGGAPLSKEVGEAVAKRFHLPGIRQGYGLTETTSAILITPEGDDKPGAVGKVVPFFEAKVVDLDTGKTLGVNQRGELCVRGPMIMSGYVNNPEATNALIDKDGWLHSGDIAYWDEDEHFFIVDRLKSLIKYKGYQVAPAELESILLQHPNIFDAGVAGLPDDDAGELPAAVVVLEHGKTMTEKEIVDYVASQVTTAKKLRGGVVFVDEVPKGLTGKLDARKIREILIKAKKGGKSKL
Sequence of Cytochrome P450 3A4 (Homo sapiens) (P08684 whole entry, looked up): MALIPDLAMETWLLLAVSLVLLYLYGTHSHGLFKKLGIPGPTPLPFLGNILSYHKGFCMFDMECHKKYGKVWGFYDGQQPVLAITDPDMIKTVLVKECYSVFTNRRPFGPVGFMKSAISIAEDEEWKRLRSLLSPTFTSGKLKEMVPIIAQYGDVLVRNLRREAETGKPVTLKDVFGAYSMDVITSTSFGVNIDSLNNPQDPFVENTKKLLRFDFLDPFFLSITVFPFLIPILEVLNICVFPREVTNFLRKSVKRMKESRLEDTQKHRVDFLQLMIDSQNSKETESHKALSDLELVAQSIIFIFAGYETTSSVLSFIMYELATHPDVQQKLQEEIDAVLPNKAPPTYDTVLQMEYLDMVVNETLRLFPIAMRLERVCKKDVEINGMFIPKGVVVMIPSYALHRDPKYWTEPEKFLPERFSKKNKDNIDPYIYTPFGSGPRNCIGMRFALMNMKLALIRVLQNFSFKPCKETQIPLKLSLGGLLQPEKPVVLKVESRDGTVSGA

`c1ccc(C(OC2CCCN(CCc3ccc4c(c3)OCO4)C2)c2ccccc2)cc1` (stereo not given): the Potency entry in assay [1] was “inactive”.
Turning to `Cc1nc2n(c(=O)c1CCN1CCC(c3noc4cc(F)ccc34)CC1)CCC[C@@H]2O`, the Potency entry in assay [1] was “inactive”.
Still for that read-out and setting: for `CCN(CCO)CCn1c(Cc2ccccc2)nc2c1c(=O)n(C)c(=O)n2C` the value was “inactive”; for `O=P(O)(O)OC[C@@H](O)CO`, “inactive”; for `CC(=O)CC/C=C(\C)CC/C=C(/C)CC/C=C(\C)CCC=C(C)C`, “inactive”.
The same measure, in the same setting: under `CCC(C)C1OC2(C=CC1C)CC1CC(C/C=C(\C)C(OC3CC(OC)C(OC4CC(OC)C(NC(C)=O)C(C)O4)C(C)O3)C(C)/C=C/C=C3\COC4C(O)C(C)=CC(C(=O)O1)C34O)O2` (stereo not given) (tested in a mixture with another compound) stands “inactive”; under `CCC(=O)OC1CCC2C3CCc4cc(O)ccc4C3CCC12C` (stereo not given), “inactive”.
Regarding `Cc1c(N)nc([C@@H](CC(N)=O)NC[C@H](N)C(N)=O)nc1C(=O)N[C@H](C(=O)N[C@@H](C)[C@@H](O)[C@@H](C)C(=O)N[C@H](C(=O)NCCc1nc(-c2nc(C(=O)NCCCN[C@H](C)c3ccccc3)cs2)cs1)[C@H](C)O)[C@@H](O[C@H]1O[C@@H](CO)[C@H](O)[C@@H](O)[C@H]1O[C@H]1O[C@@H](CO)[C@@H](O)[C@H](OC(N)=O)[C@H]1O)c1cnc[nH]1`, the Potency entry in assay [1] was “inactive”.
For `CCCC(=O)O[C@]1(C(=O)COC(=O)CC)[C@@H](C)C[C@H]2[C@@H]3CCC4=CC(=O)C=C[C@@]4(C)[C@@]3(F)[C@H](O)C[C@@]21C`, the Potency entry in assay [1] is “inactive”.
The same measure, in the same setting: under `CCCN(CC)[C@@H](CC)C(=O)Nc1c(C)cccc1C` stands “inactive”.
As for `CC(C)=CCC/C(C)=C\CC/C(C)=C\CC/C=C(\C)CC/C=C(\C)CCC=C(C)C`, in assay [1], the Potency entry is “inactive”.
Still for that read-out and setting: for `CO/N=C1/CC2(CC3CC(C/C=C(/C)CC(C)/C=C\C=C4\COC5C(O)C(C)=CC(C(=O)O3)C45O)O2)OC(/C(C)=C/C(C)C)C1C` (stereo not given) the value was “inactive”; for `C(=C1NCCN1)c1cccc2ccccc12`, “inactive”; for `CC(C)(S)C(=O)NC(CS)C(=O)O` (stereo not given), “inactive”.
Turning to `CC#CCC(C)[C@H](O)/C=C/C1[C@H](O)C[C@@H]2C/C(=C\CCCC(=O)O)C[C@H]12` (stereo not given in full), in assay [1], the Potency result is “inactive”.
On to `OC[C@H]1O[C@H](OC/C=C/c2ccccc2)[C@H](O)[C@@H](O)[C@@H]1O`, for which the Potency entry in assay [1] is “inactive”.
With `C/C=C(/CC[C@@H](C)[C@H]1CCC2C3=CC[C@H]4[C@H](C)[C@@H](O)CC[C@]4(C)C3CC[C@@]21C)C(C)C` (stereo not given in full), the Potency result in assay [1] is “inactive”.
Still for that read-out and setting: for `O=C(O)/C=C(/CC(=O)O)C(=O)O` the value was “inactive”.
Turning to `CC(=O)OC1CCC2(C)C(=CCC3C2CCC2(C)C(C(C)=O)CCC32)C1` (stereo not given), the Potency result in assay [1] is “inactive”.
Still for that read-out and setting: for `COc1cc2c(cc1OC)[C@@H](Cc1cc(OC)c(OC)c(OC)c1)[N@+](C)(CCCOC(=O)CC/C=C/CCC(=O)OCCC[N@+]1(C)CCc3cc(OC)c(OC)cc3[C@H]1Cc1cc(OC)c(OC)c(OC)c1)CC2` the value was “inactive”.
Take `CO/N=C(\C(=O)N[C@@H]1C(=O)N2C(C(=O)OCOC(=O)C(C)(C)C)=C(C)CS[C@H]12)c1csc(N)n1`: in assay [1], the Potency result was “inactive”.
Same read-out and setting: for `COc1ccc(CCNC[C@H](O)COc2cccc(C)c2)cc1OC` the value was “inactive”.
The same measure, in the same setting: under `COCC1=C(C(=O)OC(C)OC(=O)OC(C)C)N2C(=O)C(NC(=O)/C(=N\OC)c3csc(N)n3)C2SC1` (stereo not given) stands “inactive”; under `Cc1cccc(C)c1N(CCCc1cccnc1)C(=O)[C@@H](C)N`, “inactive”; under `CSCC[C@H](NC(=O)[C@@H](Cc1ccc(O[S+](=O)([O-])O)cc1)NC(=O)[C@H](N)CC(=O)O)C(=O)NCC(=O)N[C@@H](Cc1c[nH]c2ccccc12)C(=O)N[C@H](CCSC)C(=O)N[C@H](CC(=O)O)C(=O)N[C@@H](Cc1ccccc1)C(N)=O`, “inactive”.
The same measure, in the same setting: under `NCCCCC(NC(=O)C1CCCN1C(=O)C1CSSCC(N)C(=O)NC(Cc2ccc(O)cc2)C(=O)NC(Cc2ccccc2)C(=O)NC(CCC(N)=O)C(=O)NC(CC(N)=O)C(=O)N1)C(=O)NCC(N)=O` (stereo not given) stands “inactive”; under `CO/N=C(\C(=O)N[C@@H]1C(=O)N2C(C(=O)[O-])=C(C[n+]3cccc4c3CCCC4)CS[C@H]12)c1csc(N)n1`, “inactive”; under `CCN1CCC[C@@H]1CNC(=O)c1cc(S(=O)(=O)CC)ccc1OC`, “inactive”.
Regarding `CC/C=C(/C(=O)N[C@@H]1C(=O)N2C(C(=O)OCOC(=O)C(C)(C)C)=C(COC(N)=O)CS[C@H]12)c1csc(N)n1`, the Potency entry in assay [1] was “inactive”.
Regarding `CC(=O)O[C@]1(C(=O)CO)[C@@H](C)C[C@H]2[C@@H]3CCC4=CC(=O)C=C[C@]4(C)[C@@]3(F)[C@@H](O)C[C@]21C`, the Potency result in assay [1] was “inactive”.
Take `CCC(=O)OCC(=O)C1(OC(=O)CC)C(C)CC2C3CCC4=CC(=O)C=CC4(C)C3(Cl)C(O)CC21C` (stereo not given): the Potency entry in assay [2] is “inactive”. The compound was classed as inactive in assay [3] and in assay [4].
Regarding `CS(=O)c1ccc(/C=C2\C=Cc3ccccc32)cc1` (stereo not given), the Potency in assay [5] was 1.03 µM (active).
On the same count and under the same terms, for `COc1ccc(NC(=O)c2sc3nc(C)nc(N4CCN(c5ccccn5)CC4)c3c2C)c(OC)c1` the value was “inactive”.
Consider `CCN(c1ccc(N=Cc2c(O)n(Cc3ccc(OC)cc3)c(=O)c3ccccc23)cc1)C(C)C`, for which the Potency in assay [6] was 25.9 µM (active).
On to `Cc1ccc(Nc2nc(N3CCOCC3)nc(N3CCOCC3)n2)cc1Cl`, for which the Potency entry in assay [5] is “inactive”.
Consider `C#CCn1cc(C=C2C(=O)c3ccccc3C2=O)c2ccccc21`, for which the Potency result in assay [6] is “inactive”.
In the case of `O=C(Nn1c(SCc2ccc([N+](=O)[O-])cc2)nc2ccccc2c1=O)c1ccc(F)cc1`, the Potency in assay [5] is 16.4 µM (active).
In the case of `Cc1ccc(C2C=C(c3ccccc3)Nc3nc(NS(=O)(=O)c4ccccc4)nn32)cc1` (stereo not given), the Potency result in assay [6] is “inactive”.
For `Nc1nnc(SCC(=O)Nc2ccc3nc(SCC(=O)Nc4ccccc4)sc3c2)s1`, the Potency in assay [7] was 4.99 µM (active).
As for `O=[N+]([O-])c1ccc(-c2ccc(/C=N/Nc3nc(N4CCCC4)nc(N4CCCC4)n3)o2)cc1`, the Potency result in assay [6] was “inactive”.
On to `Cc1ccccc1NC(=O)CSc1nc2ccc(Nc3nc(N4CCOCC4)nc(N4CCOCC4)n3)cc2s1`, for which the Potency result in assay [5] is “inactive”.
The same measure, in the same setting: under `COc1ccc(NC(C)=O)cc1NC(=O)CN1CCN(C2c3ccccc3-c3ccccc32)CC1` stands “inactive”.
Regarding `O=C(NCc1cccc(F)c1)c1cccc2c1C(=O)c1ccc(N3CCC(Cc4ccccc4)CC3)cc1S2(=O)=O`, the Potency in assay [6] was 10.3 µM (active).

For the origin of these results see PubChem BioAssay (NCATS).
